# PubChem BioAssay
# A number with no mark means an inactive call. Activity calls are given as the source filed them.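 How the source made its calls, unless noted: active means NADPH fluorescence slope more negative than the mean of all samples by about 3 SD, 99.7% confidence; inactive means the rest.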
# Molecular target: Voltage-gated potassium channel subunit beta-2 (Rattus norvegicus) (UniProt P62483)
# Test: KvBeta positive modulators, primary screen, biochemical, NADPH fluorescence (AID 623);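 further: fluorescence intensity change per second fitted from 20 to 320 s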
# Settings: Recombinant KvBeta, NADPH fluorescence decrease slope, 10 min; at 10 µM; hits give low values
# Voltage-gated potassium channel subunit beta-2 (Rattus norvegicus), sequence (P62483 whole entry, looked up): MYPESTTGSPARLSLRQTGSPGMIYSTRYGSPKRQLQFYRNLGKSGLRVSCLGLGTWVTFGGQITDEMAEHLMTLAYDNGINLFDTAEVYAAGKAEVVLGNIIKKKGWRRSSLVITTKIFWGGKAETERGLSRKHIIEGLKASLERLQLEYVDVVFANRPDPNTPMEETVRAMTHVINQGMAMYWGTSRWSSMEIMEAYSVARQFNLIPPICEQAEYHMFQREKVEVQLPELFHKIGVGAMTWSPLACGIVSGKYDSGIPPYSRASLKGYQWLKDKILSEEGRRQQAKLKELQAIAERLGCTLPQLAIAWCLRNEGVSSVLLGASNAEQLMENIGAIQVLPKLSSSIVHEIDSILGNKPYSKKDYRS
row,Structure (SMILES),NADPH fluorescence slope
1,CCCCOc1ccc(-c2nnn(C(C)(C)C(=O)OC)n2)cc1,-0.00029 (active)
2,O=c1c2nnn(Cc3ccc(Cl)cc3)c2ncn1Cc1ccc(F)cc1,-6.1e-05
3,COc1cc(C2C(C#N)=C(N)OC3=C2C(=O)CC(C)(C)C3)ccc1OC(=O)N1CCOCC1 (stereo not given),1.1e-05
4,CCOC(=O)c1[nH]c(C)c(C(=O)Nc2ccc(C)cc2C)c1C,-1.3e-05
5,Cn1cccc1Cc1nnc(SCC(N)=O)n1-c1ccc(F)cc1,-3.1e-05
6,COc1cccc(OCCn2ccnc2)c1,2e-05
7,COc1ccc(CCNC(=O)c2cc(C(C)C)on2)cc1OC,-1.2e-05
8,CC(CN1CCCCC1)OC(=O)c1ccc2c(c1)OCO2 (stereo not given),-3.4e-05
9,COc1ccc(NC(=O)c2oc3ccc(S(=O)(=O)N4CCC5(CC4)OCCO5)cc3c2C)cc1,4.2e-05
10,CC1CCc2c(sc3c2C2=NS(=O)(=O)CCN2C=N3)C1 (stereo not given),-6.8e-05
11,COc1ccc(/C=N/n2cnnc2SCc2ccc(OC)cc2)cc1,-4.9e-05
12,CCn1c(CCNC(=O)c2cccs2)nnc1SCC(=O)c1ccc(OC)cc1,2.4e-05
13,Cc1ccc2c(c1)C(N1CCCC1=O)CC(c1ccco1)N2 (stereo not given),3.1e-05
14,Cc1sc2nc(SCC(=O)Nc3c(C)n(C)n(-c4ccccc4)c3=O)n(C)c(=O)c2c1C,1e-05
15,COCCN(CCOC)C(=O)c1sc2nc(-c3ccccc3)cn2c1C,-9.4e-06
16,CCc1ccccc1NC(=O)C(CC)Sc1nc2cc3c(cc2c(=O)n1Cc1ccco1)OCO3 (stereo not given),-1.8e-05
17,CCc1c(C(=O)Nc2ncn(Cc3cccc(C)c3)n2)csc1C,-4.3e-05
18,CCC(=O)N1CCN(c2nc(-c3ccccc3)c3c(c2C#N)CCCC3)CC1,-8.2e-07
19,COc1ccc(S(=O)(=O)N(C)CC(=O)N2CCCCC2)cc1Cl,-2.5e-05
20,CN(CC(=O)N1CCCCC1)S(=O)(=O)c1cccc2cccnc12,-1e-05

row,Structure (SMILES),NADPH fluorescence slope
1,CS(=O)(=O)N(CC(=O)Nc1cccc(F)c1)Cc1ccccc1,-3.7e-05
2,O=S(=O)(c1cccc(S(=O)(=O)N2CCC(N3CCCCC3)CC2)c1)N1CCOCC1,-1.3e-06
3,Cc1ccc(-c2nc3cc(N)ccc3o2)cc1,-3.4e-05
4,COc1ccc(OC)c(C(=O)CSc2nc3ncccc3[nH]2)c1,-7e-05
5,O=C1c2ccccc2C(Nc2ccc3c(c2)OCO3)N1Cc1ccc2c(c1)OCO2 (stereo not given),-2.6e-05
6,COc1ccc(-c2nc(C)c(C(C)=O)n2O)cc1OC,-2.6e-05
7,CCOc1ccc(N(CC(=O)Nc2ccc(F)c(F)c2)S(=O)(=O)c2c(C)noc2C)cc1,-4.9e-05
8,CC(=O)Nc1ccc(NS(=O)(=O)c2ccc(Cl)c(C(=O)O)c2)cc1,-3.1e-05
9,CC(=O)c1cccc(NC(=O)CCNS(=O)(=O)c2cccc3nsnc23)c1,-3e-05
10,CCOc1ccccc1-n1nnnc1SCC(=O)Nc1cc2oc3ccccc3c2cc1OC,2.4e-05
11,COc1cccc(NC(=O)CSc2nnc(Cc3cccn3C)n2-c2ccc(F)cc2)c1,-2.4e-05
12,CCN1CCN(c2nc(C)nc3c2sc(=S)n3C)CC1,-2.8e-05
13,CCCc1[nH]nc2c1C(c1cn[nH]c1-c1ccc(F)cc1)C(C#N)=C(N)O2 (stereo not given),-0.000105
14,COC(=O)c1sc(N)c(C(=O)OC)c1COC(=O)C1CC(=O)N(Cc2ccco2)C1 (stereo not given),-4.3e-05
15,COC(=O)CCC(NC(=O)c1cc(-c2ccc3c(c2)OCCO3)oc1C)C(=O)OC (stereo not given),-3e-05
16,CSc1cccc(NC(=O)CN(C)S(=O)(=O)c2ccccc2)c1,-3.2e-05
17,CC(C)c1nnc(NC(=O)Cc2cccs2)s1,-1.8e-05
18,COc1ccc(NC(=O)CSc2nc3c(c(=O)n2-c2ccc(F)cc2)SCC3)c(OC)c1,-1.7e-05
19,CC(C)(CO)NC(=O)CCCOc1ccc(Cl)cc1Cl,-2.6e-05
20,Cc1cc(C)n(-c2ccc(N3CCOCC3)nn2)n1,-7.8e-06

# Molecular target: Alpha-2C adrenergic receptor (Homo sapiens) (UniProt P18825)
# Test: modulators of alpha2C/GIRK thallium flux, primary screen, cell-based, HEK293 alpha2C/GIRK1/2 (AID 624;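 active means fluorescence slope after compound addition differing from the mean of all screened samples at 99.7% confidence, in either direction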;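 further: slope of fluorescence ratio to pre-addition baseline per second over 15 to 24 s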)
# Settings: thallium flux BTC fluorescence, at 10 µM, actives lie on both sides
# Alpha-2C adrenergic receptor (Homo sapiens), sequence (P18825 whole entry, looked up): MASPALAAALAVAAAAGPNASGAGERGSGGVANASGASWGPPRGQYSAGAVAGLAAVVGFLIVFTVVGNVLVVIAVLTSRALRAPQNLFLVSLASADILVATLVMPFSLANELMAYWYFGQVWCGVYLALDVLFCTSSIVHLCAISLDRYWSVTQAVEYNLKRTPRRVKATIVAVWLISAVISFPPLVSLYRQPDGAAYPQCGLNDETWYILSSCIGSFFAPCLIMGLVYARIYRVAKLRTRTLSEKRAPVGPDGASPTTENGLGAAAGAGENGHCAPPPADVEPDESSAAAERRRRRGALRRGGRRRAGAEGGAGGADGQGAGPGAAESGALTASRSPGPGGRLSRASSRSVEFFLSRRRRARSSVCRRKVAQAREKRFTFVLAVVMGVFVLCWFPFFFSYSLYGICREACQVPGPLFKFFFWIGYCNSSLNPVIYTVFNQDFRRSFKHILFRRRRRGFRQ
row,Structure (SMILES),slope
1,CCCCOc1ccc(-c2nnn(C(C)(C)C(=O)OC)n2)cc1,0.0068
2,O=c1c2nnn(Cc3ccc(Cl)cc3)c2ncn1Cc1ccc(F)cc1,0.00552
3,COc1cc(C2C(C#N)=C(N)OC3=C2C(=O)CC(C)(C)C3)ccc1OC(=O)N1CCOCC1 (stereo not given),0.00692
4,CCOC(=O)c1[nH]c(C)c(C(=O)Nc2ccc(C)cc2C)c1C,0.00666
5,Cn1cccc1Cc1nnc(SCC(N)=O)n1-c1ccc(F)cc1,0.00615
6,COc1cccc(OCCn2ccnc2)c1,0.00692
7,COc1ccc(CCNC(=O)c2cc(C(C)C)on2)cc1OC,0.00632
8,CC(CN1CCCCC1)OC(=O)c1ccc2c(c1)OCO2 (stereo not given),0.00425
9,COc1ccc(NC(=O)c2oc3ccc(S(=O)(=O)N4CCC5(CC4)OCCO5)cc3c2C)cc1,0.00642
10,CC1CCc2c(sc3c2C2=NS(=O)(=O)CCN2C=N3)C1 (stereo not given),0.00732
11,COc1ccc(/C=N/n2cnnc2SCc2ccc(OC)cc2)cc1,0.00577
12,CCn1c(CCNC(=O)c2cccs2)nnc1SCC(=O)c1ccc(OC)cc1,0.00289
13,Cc1ccc2c(c1)C(N1CCCC1=O)CC(c1ccco1)N2 (stereo not given),0.00529
14,Cc1sc2nc(SCC(=O)Nc3c(C)n(C)n(-c4ccccc4)c3=O)n(C)c(=O)c2c1C,0.00842
15,COCCN(CCOC)C(=O)c1sc2nc(-c3ccccc3)cn2c1C,0.00336
16,CCc1ccccc1NC(=O)C(CC)Sc1nc2cc3c(cc2c(=O)n1Cc1ccco1)OCO3 (stereo not given),0.00667
17,CCc1c(C(=O)Nc2ncn(Cc3cccc(C)c3)n2)csc1C,0.00495
18,CCC(=O)N1CCN(c2nc(-c3ccccc3)c3c(c2C#N)CCCC3)CC1,0.00519
19,COc1ccc(S(=O)(=O)N(C)CC(=O)N2CCCCC2)cc1Cl,0.00667
20,CN(CC(=O)N1CCCCC1)S(=O)(=O)c1cccc2cccnc12,0.00551

row,Structure (SMILES),slope
1,CS(=O)(=O)N(CC(=O)Nc1cccc(F)c1)Cc1ccccc1,0.00637
2,O=S(=O)(c1cccc(S(=O)(=O)N2CCC(N3CCCCC3)CC2)c1)N1CCOCC1,0.00684
3,Cc1ccc(-c2nc3cc(N)ccc3o2)cc1,0.00542
4,COc1ccc(OC)c(C(=O)CSc2nc3ncccc3[nH]2)c1,0.00695
5,O=C1c2ccccc2C(Nc2ccc3c(c2)OCO3)N1Cc1ccc2c(c1)OCO2 (stereo not given),0.00394
6,COc1ccc(-c2nc(C)c(C(C)=O)n2O)cc1OC,0.00569
7,CCOc1ccc(N(CC(=O)Nc2ccc(F)c(F)c2)S(=O)(=O)c2c(C)noc2C)cc1,0.00774
8,CC(=O)Nc1ccc(NS(=O)(=O)c2ccc(Cl)c(C(=O)O)c2)cc1,0.00403
9,CC(=O)c1cccc(NC(=O)CCNS(=O)(=O)c2cccc3nsnc23)c1,0.00543
10,CCOc1ccccc1-n1nnnc1SCC(=O)Nc1cc2oc3ccccc3c2cc1OC,0.00931
11,COc1cccc(NC(=O)CSc2nnc(Cc3cccn3C)n2-c2ccc(F)cc2)c1,0.00609
12,CCN1CCN(c2nc(C)nc3c2sc(=S)n3C)CC1,0.00433
13,CCCc1[nH]nc2c1C(c1cn[nH]c1-c1ccc(F)cc1)C(C#N)=C(N)O2 (stereo not given),0.00672
14,COC(=O)c1sc(N)c(C(=O)OC)c1COC(=O)C1CC(=O)N(Cc2ccco2)C1 (stereo not given),0.00671
15,COC(=O)CCC(NC(=O)c1cc(-c2ccc3c(c2)OCCO3)oc1C)C(=O)OC (stereo not given),0.00476
16,CSc1cccc(NC(=O)CN(C)S(=O)(=O)c2ccccc2)c1,0.00611
17,CC(C)c1nnc(NC(=O)Cc2cccs2)s1,0.00736
18,COc1ccc(NC(=O)CSc2nc3c(c(=O)n2-c2ccc(F)cc2)SCC3)c(OC)c1,0.00491
19,CC(C)(CO)NC(=O)CCCOc1ccc(Cl)cc1Cl,0.00385
20,Cc1cc(C)n(-c2ccc(N3CCOCC3)nn2)n1,0.0039
